Data from the supplement of paper PMC6763611.

Each molecule was assayed on Plasmodium falciparum NF54 (assay: growth inhibition relative to untreated control; higher = more inhibition). Conditions: 1 µM; minimal medium (MM); 72 h.
Procedure, shortened: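 In dark 96-well half-area plates, each well held 100 μL of P. falciparum NF54 ring-stage culture at 1% parasitemia and 1% hematocrit. The cultures received a single test-compound dose of 5 μM or 1 μM and were kept at 37 °C for 72 h, in minimal RPMI either plain or enriched with folate (2.2 μM), pABA (7.3 μM), pHBA (7.3 μM), tyrosine (111 μM), phenylalanine (90 μM) and tryptophan. SYBR Green staining gave growth inhibition, expressed against untreated wells, with uninfected erythrocytes serving as the background.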
For Cc1ccc(NC(=O)c2cc(S(=O)(=O)NC(C)(C)C)ccc2C)nc1, the growth inhibition was 52.9%.
C[C@H](C(N)=O)N1CCCC[C@H]1c1ccc(OCc2cccc(F)c2)cc1 showed a growth inhibition of 3.3%.
Molecule Cc1nnc(NCc2cccc(Cl)c2)c2ccccc12 has a growth inhibition of 4.12%.
N=C(N)c1ccc(OCCCCCOc2ccc(C(=N)N)cc2)cc1 was tested, and the growth inhibition was 96.8%.
For NC(CC(=O)c1ccc(Cl)cc1Cl)C(Cl)(Cl)Cl (stereo not drawn), the growth inhibition was 11.5%.
Cc1ccc2oc(-c3cc(NC(=O)Cc4ccccc4)ccc3Cl)nc2c1 gave a growth inhibition of 6.84%.
Work on COc1cc(C2=NCCN2)cc2cc(-c3ccc(C4=NCCN4)cc3)oc12 yielded a growth inhibition greater than 100%.
O=C(NC1=NCCS1)c1sc2cc(F)ccc2c1Cl was tested, and the growth inhibition was 4.51%.
For CCCCOC(=O)Nc1cc2nc(C3CCCCC3)[nH]c2cc1N1CCCC1, the growth inhibition was 15.4%.
With COc1ccc(-c2nc(-c3cccc(NC(=O)Cc4ccc(F)cc4)c3)no2)cc1OC the growth inhibition was 42.7%.
CC(Oc1ccccc1)C(=O)Nc1nc(-c2ccccn2)cs1 (stereo not drawn) gave a growth inhibition of 38.4%.
Molecule Cc1ccc(S(=O)(=O)N2CCN(C(=O)c3cc(-c4ccccc4)n[nH]3)CC2)cc1 has a growth inhibition of 87.1%.
With c1cncc(NCc2ccc(-c3cc4ccncc4cc3OC3CCNCC3)s2)c1 the growth inhibition was 98%.
In the case of c1ccc(Oc2ccc(-c3cc(CN4CCOCC4)[nH]n3)cc2)cc1, the growth inhibition is reported as less than 0%.
Molecule CS(=O)(=O)c1ccc(C(=O)N(CC2CCCO2)c2nc3ccccc3s2)cc1[N+](=O)[O-] (stereo not drawn) has a growth inhibition of 31.2%.
CC(C)(C)C(=O)N(CCCCCCN1C[C@H](O)[C@@H](O)[C@H](O)[C@H]1CO)C1CCCCCC1 was tested, and the growth inhibition was less than 0%.
In the case of Cc1nn(C(=O)Nc2cccc(C(F)(F)F)c2)c(C)c1Sc1ncccn1, the growth inhibition is reported as less than 0%.
Cc1cc(C(=O)Nc2cnn(Cc3ccc(Cl)cc3Cl)c2)no1 gave a growth inhibition of 72.9%.
In the case of COc1cccc(-c2cc3c(Nc4cccnc4)nccc3[nH]2)c1, the growth inhibition is reported as 18.4%.
O=C1N(Cc2cc3ccccc3s2)CC2CN(Cc3ccccc3)CCN12 (stereo not drawn) gave a growth inhibition of 98%.
Nc1ncnc2c1ncn2[C@@H]1O[C@H](COS(=O)(=O)NC(=O)c2ccccc2O)[C@@H](O)[C@H]1O was tested, and the growth inhibition was less than 0%.
In the case of CC[C@@H](CO)NCCN[C@@H](CC)CO, the growth inhibition is reported as 28.8%.
In the case of O=C(Nc1cnc2ccccc2c1)c1cccc(-n2cnnn2)c1, the growth inhibition is reported as 96.4%.
Work on COCC(C)NC(=O)CSc1ncnc2sc(-c3ccccc3)cc12 (stereo not drawn) yielded a growth inhibition of less than 0%.
Work on O=C(Nc1nnc(S)s1)c1cc(Br)ccc1Cl yielded a growth inhibition of 9.59%.
O=C(NCCN1CCCC1)c1cc(NCCN2CCOCC2)nc2ccc(Cl)cc12 was tested, and the growth inhibition was 97.2%.
Molecule Brc1cncc(-c2cc(NCCCn3ccnc3)nc(-c3ccccc3)n2)c1 has a growth inhibition of 39.8%.
For COC(=O)c1c(NC(=O)c2c(F)c(F)c(F)c(F)c2F)sc2c1CCCCC2, the growth inhibition was 25.7%.
CNC(=O)C1Cc2c([nH]c3cc(Cl)ccc23)C2(CCN(CCc3ccccc3)CC2)N1 (stereo not drawn) showed a growth inhibition greater than 100%.
In the case of COc1ccc(Cl)cc1NC(=O)CN(C)C(=O)c1cnn(-c2ccccc2)n1, the growth inhibition is reported as 95.6%.
Molecule Cc1nn(C)cc1C(C)Nc1nncc(-c2ccc(C(F)(F)F)cc2)n1 (stereo not drawn) has a growth inhibition of 97.4%.
COC(=O)c1ccc(F)cc1NS(=O)(=O)c1cccc(-c2cnn(Cc3ccccc3)c2)c1 showed a growth inhibition of 37.7%.
In the case of CNC(=O)c1nn(C)c2c1C(C)(C)Cc1cnc(Nc3ccc(N4CCN(C)CC4)cc3)nc1-2, the growth inhibition is reported as 73.6%.
c1coc(CNc2nc(N3CCCCC3)nc3ccccc23)c1 gave a growth inhibition of 35.7%.
With CC(C)(C)c1cnc(NC(=O)c2ccccc2O)s1 the growth inhibition was 7.86%.
c1cc(C2=NCCN2)cc(-c2cc(-c3ccc(C4=NCCN4)cc3)no2)c1 showed a growth inhibition of 81.6%.
Cc1ccc(-c2nc(CN(Cc3ccccn3)C(C)C)cs2)o1 showed a growth inhibition of 20.3%.
With O=C([C@@H](c1ccc(Cl)cc1)c1cccnc1)N1CCN(c2ccc(C(F)(F)F)cc2)CC1 the growth inhibition was less than 0%.
